Laboratory results reported in PubChem BioAssay AID2685 (National Center for Advancing Translational Sciences (NCATS), 2010).
Hit rate of the full screen: of about 320,000 compounds, about 2,100 (0.66%) were called active. Not shown: some 53% with an inconclusive outcome. Calls follow the shape of the dose curve; as a rule, active = well fitted inhibition curve with a large enough effect in the signal ratio, with a control signal flat (not every such curve was filed as active); inconclusive = small, poorly fitted or top-dose-only effect, or effect the other way, or a change in a side signal; inactive = flat fitted curve, though single readings scatter; the % refers to the signal ratio. The entries come from a sample that favours actives as a whole.

test: qHTS Assay for Lipid Storage Modulators in Drosophila S3 Cells; conditions: BODIPY lipid droplet fluorescence, 18-24 h, cells fed with added oleic acid; cell number change: measured here: cell count max response; series mostly up to 46.1 µM;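 as to cell number change: cells counted by Cell Tracker Red CMTPX staining in the red channel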; as to lipid storage change, negative = inhibition: % is scaled to controls: 0 for no effect and ±100 for the full control effect
Summary of the method: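 Laser-scanning cytometry quantifies lipid droplet accumulation (500–530 nm total intensity; droplet/cell object ratio) in oleic acid-fed (400 uM added) Drosophila S3 cells treated with a concentration series. 20 uM Triacsin C defined 100% inhibition.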
Potency is read from the fitted curve at half-maximal effect.

Compound	Potency	cell number change	lipid storage change, negative = inhibition
COCCOC(=O)c1c(NC(=O)COC(=O)c2ccc(C)o2)sc(C(N)=O)c1C	inactive	-10.2%	–
Cc1cc([N+](=O)[O-])ccc1NCc1ccccc1[N+](=O)[O-]	inactive	7.15%	–
CCOc1ccccc1Oc1nc(-c2ccccc2O)nc2ccccc12	inactive	16.3%	–
O=C(OCc1nc(-c2ccccc2Cl)no1)c1ccco1	inactive	1%	–
COc1ccc(C(=O)/C=C/c2ccccc2)c(OC)c1	inactive	16.5%	–
N=c1oc2ccc(Br)cc2cc1C(=O)NC1CCCCCC1	inactive	-5.41%	–
CC1(C)CSC(=NCc2ccccc2)N1C(=O)c1cccc([N+](=O)[O-])c1	inactive	13.5%	–
CN(CC(=O)Nc1ccc(F)cc1)C(=O)c1ccncc1	1.64 µM (active)	–	–
Cc1ccc(N(C(C)C(=O)O)S(=O)(=O)c2c(C)n[nH]c2C)cc1 (configuration not stated)	inactive	2.85%	–
COc1ccc(S(=O)(=O)N(C)c2ccc(C(=O)N3CCOCC3)cc2)cc1OC	inactive	–	–
O=C(CCl)Nc1ccc(N=Nc2ccccc2)cc1	5.8 µM (active)	-14.8%	–
Cc1ccc(C)c(NC(=O)c2ccc[n+](Cc3ccc([N+](=O)[O-])cc3)c2)c1	inactive	11.2%	–
Cc1nc(C)c(C(=O)OCC(=O)NCCc2ccc(S(N)(=O)=O)cc2)s1	inactive	5.35%	–
COC(=O)c1ccc(NC(=O)CCc2nnc3ccc(N4CCC5(CC4)OCCO5)nn23)cc1	inactive	-17.4%	–
CC1CCN(c2ccc(NC(=O)c3ccc([N+](=O)[O-])o3)cc2)CC1	16.4 µM (active)	0.613%	–
CCc1ccc(OCCNC(=O)c2ccc(S(=O)(=O)N(C)C)cc2)cc1	inactive	-5.09%	–
O=C(Nc1ccc(F)c(F)c1)c1ccc2c(c1)OCO2	inactive	-8.99%	–
C=Cn1cc[n+](CC(=O)c2ccc(Br)s2)c1	inactive	-18.1%	–
OCCN(Cc1ccccc1)CC1CC2C=CC1C2 (configuration not stated)	29.1 µM (active)	0.638%	–
COC(=O)c1cc(OC)c(OC)cc1NCC(=O)Nc1ccc(C)cc1	inactive	-5.98%	–
COc1ccccc1CNS(=O)(=O)c1ccc(-n2cccn2)cc1	inactive	-13.2%	–
O=C(NC(N1CCOCC1)C(Cl)(Cl)Cl)c1cc([N+](=O)[O-])cc([N+](=O)[O-])c1 (configuration not stated)	inactive	–	–
CCN(CC)c1nc(N)nc(NS(=O)(=O)c2ccc(Cl)cc2)n1	inactive	7.29%	–

Compound	Potency	cell number change	lipid storage change, negative = inhibition
CC(=O)c1nn(-c2cccc(Br)c2)cc1C(=O)c1ccc2ccccc2c1	5.17 µM (active)	-7.14%	–
COc1cc(NC(=O)C2=CC(c3ccc(C)cc3)=NS(=O)(=O)N2C)cc(OC)c1OC	1.46 µM (active)	-6.34%	–
Cc1ccc(NC(=O)CSc2ccccc2NC(=O)c2ccccc2Cl)cc1Cl	inactive	13.7%	–
COc1ccc(CCNC(=O)c2ccc3c(c2)NC(=O)C(C(C)C)N3)cc1OC (configuration not stated)	inactive	-27%	–
COc1cccc(COC(=O)c2ccc3c(c2)NC(=O)C(C)S3)c1OC (configuration not stated)	3.26 µM (active)	–	–
Cc1nc(N/N=C/c2ccccn2)sc1C	inactive	-10.6%	–
Cc1ccc(S(=O)(=O)NCc2ccccc2)cc1C(=O)N1CCCCCCC1	inactive	-10.2%	–
CC(C)c1ccc2c(c1)C1Cc3ccccc3C1N2 (configuration not stated)	9.2 µM (active)	–	–
CN(C)S(=O)(=O)c1ccc(NC=C(C#N)C#N)cc1	inactive	-16.2%	–
Cc1ccccc1C1c2[nH]c3ccccc3c2C[C@H]2C(=O)N(C3CC3)CC(=O)N12 (some centres not stated)	inactive	-3.81%	–
COc1ccc(S(=O)(=O)CCC(=O)Nc2ccc(OC)cc2OC)cc1	inactive	-8.69%	–
Cc1cc(C)nc(OC(C(=O)O)C(OCc2ccccc2)(c2ccccc2)c2ccccc2)n1 (configuration not stated)	inactive	-6.47%	–
Cc1nnc(NC(=O)c2ccccc2C(=O)O)s1	inactive	10.9%	–
Cn1c(=O)c2c(nc(NCCCO)n2C/C=C/c2ccccc2)n(C)c1=O	9.2 µM (active)	-27.3%	–
CCN(CC)CCCNc1oc(-c2ccc(OC)c(OC)c2)nc1C#N	inactive	24.5%	–
CC1(C)CC(O)C(C)(C)N1O (configuration not stated)	inactive	0.759%	–
CCOc1ccc(OCCN2CCCCC2)cc1	inactive	-0.326%	–
O=c1oc(-c2ccccc2)nc2sc3c(c12)CCCC3	inactive	–	–
O=C1N(CC(=O)N2CCc3ccccc32)CCN1Cc1ccc(Cl)cc1	inactive	–	–
Cn1c(=O)c(C(=O)NNC(=O)c2ccccc2F)c(O)c2ccccc21	inactive	13%	–
COc1ccc(OC)c(S(=O)(=O)N2CCC(C(=O)N3CCCCCC3)CC2)c1	inactive	10.5%	–
O=C(CN1C(=O)CCS(=O)(=O)c2ccccc21)Nc1cccc(F)c1	23.1 µM (active)	3.53%	–
Cc1ccc(-c2nnc(SCC(=O)Nc3nccs3)n2N)cc1	inactive	-14.7%	–

Compound	Potency	cell number change	lipid storage change, negative = inhibition
Cc1ccc(S(=O)(=O)Cc2nnnn2-c2ccccc2)cc1	inactive	-3.66%	–
Cc1ccc(-c2nnc(SCC(=O)NC3CC3)o2)cc1	29.1 µM (active)	10.3%	–
Cc1cc(C)n(CC(=O)NC2CCCc3c2cnn3-c2ccccc2F)n1 (configuration not stated)	inactive	-1.7%	–
CC(C)(CNS(=O)(=O)c1ccc(F)cc1)CNS(=O)(=O)c1ccc(F)cc1	inactive	6.92%	–
COC(=O)NNC(=O)c1ccccc1OC	inactive	-18.2%	–
CCOc1ccc2nc(SCC(=O)Nc3ccc4c(c3)OCCO4)[nH]c2c1	inactive	-1.86%	–
CC1(C)CC(=O)C2=C(C1)Oc1ncn(Cc3ccco3)c(=N)c1C2c1ccccc1 (configuration not stated)	inactive	-0.936%	–
O=C1CNC(=O)N1CC(=O)N1CCCc2ccccc21	29.1 µM (active)	-34.5%	–
CCO[C@@H]1OC(C(=O)N2CCCCCCC2)=C[C@H](C2CCCCC2)[C@H]1CCCO	inactive	-14.4%	–
O=C(N/N=C/c1ccc([N+](=O)[O-])o1)C(=O)Nc1ccc(C(=O)O)cc1	inactive	8.32%	–
Cc1ccc(OCc2nc(C#N)c(N3CCCCC3)o2)cc1	inactive	15.9%	–
CCCC1CC(CCc2ccccc2)OS(=O)(=O)N1 (configuration not stated)	inactive	22.3%	–
O=C(CNC(=O)c1ccccc1)OCc1cccc(Br)c1	inactive	-18.3%	–
CCOC(=O)C1=C(COC(=O)CCC(=O)c2ccc(C)cc2)NC(=O)NC1C (configuration not stated)	inactive	25.4%	–
COCc1cc(C)nc(SCC(=O)Nc2ccc(N3CCOCC3)cc2)c1C#N	inactive	5.82%	–
CCN(Cc1ccccc1)c1ccc(/C=N/NC(=S)NC(C)C)cc1	inactive	-13%	–
Cc1ccc2ncnc(Nc3cccc([N+](=O)[O-])c3)c2c1	8.2 µM (active)	12.6%	–
O=C(Nc1nnc(C2CC2)s1)c1cccc(S(=O)(=O)N2CC(c3ccccc3)CC2=O)c1 (configuration not stated)	–	–	14.3% [at 9.22 µM] (inactive)
O=S(=O)(NC1CC1)c1ccc(S(=O)(=O)N2CCN3CCCC3C2)cc1 (configuration not stated)	inactive	-22%	–
O=C(Nc1cccc(F)c1)c1c(F)c(F)c(F)c(F)c1F	inactive	–	–
Cc1ccc2sc(NC(=O)CN3C(=O)c4ccccc4C3=O)nc2c1C	inactive	-0.832%	–
Cc1cccc(NC(=S)NC2CCCC2)c1	inactive	10.6%	–
CN(C(=O)CCN1C(=O)/C(=C/c2ccccc2)SC1=S)C1CCS(=O)(=O)C1 (configuration not stated)	inactive	10.8%	–

Compound	Potency	cell number change	lipid storage change, negative = inhibition
N#Cc1ccc(-c2csc(-c3ccno3)n2)cc1	inactive	9.9%	–
O=C(NC(Cc1c[nH]c2ccccc12)C(=O)O)c1ccc(F)cc1 (configuration not stated)	inactive	-8.38%	–
COc1ccc(N(CC(=O)N/N=C/c2cccnc2)S(=O)(=O)c2ccc(C)cc2)cc1OC	inactive	-15.9%	–
O=C(c1ccc(CS(=O)c2ccccc2Cl)o1)N1CCCCCC1 (configuration not stated)	inactive	-21.2%	–
Cc1ccc(S(=O)(=O)CC(=O)Nc2ncc([N+](=O)[O-])s2)cc1	inactive	-14.4%	–
COc1cc(C(C(=O)NC(C)(C)C)N(C(=O)CNC(=O)c2cccs2)c2ccc(C(C)C)cc2)cc(OC)c1OC (configuration not stated)	inactive	12.2%	–
COc1cc(OC)cc(C(=O)N(Cc2nc(-c3cccc(C)c3)no2)C(C)C)c1	inactive	–	–
COc1ccc(NC(=O)C2C3C=CC4(O3)C2C(=O)N(CCCN2CCCCC2)C4C(=O)NC2CCCC(C)C2C)cc1 (configuration not stated)	inactive	20.6%	–
Cc1ccc(-c2c(C(=O)N/N=C/c3ccco3)nnn2-c2nonc2N)cc1	inactive	-15%	–
O=C(NNC(=O)c1cnccc1C(F)(F)F)c1ccccc1	inactive	8.28%	–
COCCCNCCCOc1ccc(C)cc1Br	inactive	-14.3%	–
O=C(N/N=C/c1cn(-c2ccccc2)nc1-c1ccccc1)c1ccco1	inactive	–	–
COc1ccc(NC(=O)CN(C)C(=O)/C=C/c2ccc(OCc3ccccc3)cc2)cc1	0.731 µM (active)	-11.8%	–
CCN1CCN(Cc2ccc(NC(=O)c3ccc(C)c(NC(=O)c4c[nH]c5cc(C(F)(F)F)ccc5c4=O)c3)cc2C(F)(F)F)CC1	10.3 µM (active)	-28.9%	–
Cc1cc(C)cc(C(=O)Nc2cc3c4c(c2)CC(=O)N4CCC3)c1	–	-11.8%	-15.8% [at 0.0737 µM] (inactive)
O=C1NC(N2CCOCC2)=N/C1=C/c1ccc2c(c1)OCO2	inactive	–	–
N#C/C(=C/c1cccc([N+](=O)[O-])c1)c1nnc2n1CCCCC2	2.59 µM (active)	-13.7%	–
COc1ccc(C(=O)N(Cc2ccco2)Cc2cccs2)c(O)c1	inactive	11%	–
Cc1nc(=O)c(-c2ccccc2)c(C)n1-c1ccc(O)cc1	inactive	0.899%	–
COc1ccc(N2C(=O)C3CCCN3C2c2cccs2)cc1 (configuration not stated)	8.2 µM (active)	–	–
O=C(Nc1cccc(-n2cnnn2)c1)c1cccc(Cl)c1	14.6 µM (active)	-16%	–
